Screening data as filed in PubChem.
GPT2 inhibitor: blocks human glutamate pyruvate transaminase 2. 0.25% of 100,000 active. Potency, µM (series often up to 57.7 µM), for the others: at the top dose activity change, negative = inhibition, most hits filed as inhibitors. AID 1671188. Q8TD30. Recombinant GPT2, coupled pyruvate oxidase/HRP Amplex Red fluorescence; further: on the % scale 0 is the no-effect control and ±100 the full control effect; nearly all actives have a fitted effect of over 60% in size
Target sequence (Q8TD30 whole entry, looked up): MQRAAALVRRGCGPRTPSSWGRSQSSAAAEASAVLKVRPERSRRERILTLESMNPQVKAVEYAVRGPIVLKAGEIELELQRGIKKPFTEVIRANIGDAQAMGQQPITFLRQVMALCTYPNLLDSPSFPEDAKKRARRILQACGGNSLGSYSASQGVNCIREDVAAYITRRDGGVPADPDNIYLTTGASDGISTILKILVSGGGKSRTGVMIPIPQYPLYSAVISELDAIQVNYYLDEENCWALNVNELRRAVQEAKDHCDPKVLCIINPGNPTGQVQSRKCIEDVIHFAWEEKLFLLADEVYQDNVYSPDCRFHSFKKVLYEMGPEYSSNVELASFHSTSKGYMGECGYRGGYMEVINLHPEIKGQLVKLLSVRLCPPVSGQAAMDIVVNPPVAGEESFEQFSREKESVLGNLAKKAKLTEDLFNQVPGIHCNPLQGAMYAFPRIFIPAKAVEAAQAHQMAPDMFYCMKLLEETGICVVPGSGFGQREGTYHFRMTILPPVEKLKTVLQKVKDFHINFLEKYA
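Fluorescence read-out: pyruvate from GPT2 turnover coupled to pyruvate oxidase, HRP and Amplex Red (0.2mM ThPP, 0.2U/mL PO and HRP, 50uM Amplex final). Substrates 250uM a-KG, 2mM L-alanine; enzyme 10ng/uL; 30 min RT.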
HEK cytotox: kills HEK 293 cells; AID 1345083; 6.6% of 94,000 active; Potency, µM (highest dose often 115 µM), inactives show at the top dose activity change, negative = cytotoxicity, usual class: inhibitors; HEK 293 viability, ATP luminescence (CellTiter-Glo), 48-72 h; further: on the % scale 0 is the no-effect control and ±100 the full control effect; nearly all actives have a fitted effect of over 60% in size
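Cells seeded first (HEK 293, 250 cells/well), then compound added by pintool. Incubation ran 48 or 72 hr at 37 degree Celsius. CellTiter-Glo was added and luminescence imaged after 10 min at room temperature.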
3T3 cytotox: NIH 3T3 cell cytotoxicity. NIH 3T3 viability, CellTiter-Glo ATP luminescence, 48-72 h. Potency, µM (doses to about 96.7 µM), for inactives: at the top dose activity change, negative = cytotoxicity, most hits filed as inhibitors. 4.3% of 94,000 active; further: on the % scale 0 is the no-effect control and ±100 the full control effect; nearly all actives have a fitted effect of over 55% in size
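Cytotoxicity was measured by CellTiter-Glo ATP luminescence after 48 or 72 h compound exposure at 37 °C. Mouse NIH 3T3 fibroblasts were seeded at 400 cells/well and dosed by 23 nL pin transfer.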
NPR1 antag: antagonists of human natriuretic peptide receptor Npr1 | P16066 | HEK293 hNpr1 GloSensor cGMP, ANP-stimulated luminescence | Potency, µM (doses to about 46.3 µM), inactives show top-dose activity change, negative = inhibition, usual class: inhibitors | 1.6% of 76,000 active | AID 1347048; calls by dose curve; further: on the % scale 0 is the no-effect control and ±100 the full control effect; nearly all actives have a fitted effect of over 60% in size
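HEK293 cells stably expressing human Npr1 and cGMP GloSensor pGS-40F, loaded 2 h with 2% GloSensor reagent, given compound 30 min at room temperature. Luminescence read before and 20 min after 0.1 nM hNppA.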
FLuc inh-1: Photinus pyralis luciferase inhibition. P08659. purified P. pyralis luciferase, luminescence, biochemical. Potency, µM (series often up to 115 µM), hits mostly inhibitors. 2.5% of 76,000 active. AID 1347043; further: on the % scale 0 is the no-effect control and ±100 the full control effect; nearly all actives have a fitted effect of over 65% in size
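Purified 10nM P. pyralis luciferase with 10uM D-luciferin and 10uM ATP in 50mM Tris acetate pH 7.5, 10mM Mg acetate, 0.01% Tween-20, 0.05% BSA. qHTS titration; luminescence read by CCD imager.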
FLuc SDR no ATP: binders stabilizing firefly luciferase, without ATP | shares compounds with FLuc inh-1 | Purified FLuc-C-HiBiT, Nano-Glo HiBiT luminescence, no ATP | Potency, µM (highest dose often 32.7 µM), inactives show at the top dose activation (signal gain), hits mostly activators | 7.8% of 1,300 active; further: nearly all actives have a fitted effect of over 55% in size
FLuc SDR ATP: binders stabilizing firefly luciferase, plus ATP; Potency, µM (series often up to 32.7 µM), for inactives: at the highest dose activation (gain of signal), usual class: activators; shares compounds with FLuc inh-1; 8.7% of 1,300 active; purified FLuc-C-HiBiT + ATP, HiBiT complementation luminescence;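 further: signal reports ligand binding via conformational change of the enzyme rather than luciferase catalysis; % of control where 0% means no effect; nearly all actives have a fitted effect of over 55% in size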
FLuc inh-2: inhibitors of firefly luciferase enzymatic activity; shares compounds with FLuc inh-1; purified FLuc-C-HiBiT enzyme, luciferin luminescence; Potency, µM (doses to about 32.7 µM), inactives show at the highest dose activity change, negative = inhibition, hits mostly inhibitors; 42% of 1,300 active; AID 1963320; further: on the % scale 0 is the no-effect control and ±100 the full control effect; nearly all actives have a fitted effect of over 70% in size
The depositor's hits bear a star; i = inactive; ? = inconclusive; · = no result shown; [ ] = remark or other dose. In the library only some 10% were active in any assay of this set; here they are far more common. Unless noted, the call rests on the fitted dose curve; in most records, active means well fitted curve in the direction sought with a large enough effect; inconclusive means small, poorly fitted or top-dose-only effect, or another doubt; inactive means no such curve, though single readings can be large; an effect the other way counts as inactive or inconclusive. Potency means the concentration at half of the fitted maximal effect.

SMILES | GPT2 inhibitor | HEK cytotox | 3T3 cytotox | NPR1 antag | FLuc inh-1 | others
CC(C)c1noc(-c2nc(-c3ccc4c(c3)OCO4)no2)n1 | i | ? | -24% | ? | 3.5µM* | FLuc SDR no ATP=16%;FLuc SDR ATP=17%;FLuc inh-2=7.9µM*
O=C(Cc1cccnc1)N1CCC2(CC1)CC(N1CCN(c3ccccn3)CC1)CCO2 (centres undefined) | 3% | ? | -24% | · | ·
O=C(O)c1cccc(-c2noc(-c3cccc(F)c3)n2)c1 | · | · | · | · | · | FLuc SDR no ATP=?;FLuc SDR ATP=0.007µM*;FLuc inh-2=0.007µM*
COc1ccc(Cn2c(C3CCN(C(=O)c4ccc(C(C)(C)C)cc4)CC3)n[nH]c2=O)cc1 | -16% | ? | ? | -14% | i
O=C(O)c1cccc(-c2noc(-c3cc([N+](=O)[O-])cc([N+](=O)[O-])c3)n2)c1 | · | · | · | · | · | FLuc SDR no ATP=6%;FLuc SDR ATP=?;FLuc inh-2=3.1µM*
COCCN1C[C@H]2COc3ccccc3[C@H]2N(C(=O)CC(C)(C)C)CCC1=O | · | ? | -20% | · | ·
CC(C)C(=O)N1CCc2ccc(OCc3nc(C(=O)N4CCCC4)co3)cc2C1c1cccc(F)c1 (centres undefined) | -9% | ? | ? | -3% | i
O=C(NCCc1c[nH]c2ccccc12)[C@@H]1C[C@H]2C(=O)NCCCCCCN(C(=O)C3CC3)[C@H]2C1 | i | ? | ? | -1% | i
CC(=O)Nc1cccc(-c2ccc(COc3ccc4c(cnn4CCC(=O)O)c3)cc2)c1 | i | ? | ? | -13%[70.6 µM] | 0.71µM* | FLuc SDR no ATP=?;FLuc SDR ATP=?;FLuc inh-2=1µM*
CCNC(=O)C1C(c2cccc(NC(=O)c3ccc(C)cc3)c2)OC(=O)N1Cc1ccc(F)cc1 (centres undefined) | i | ? | ? | 11µM* | 2.2µM* | FLuc SDR no ATP=17%;FLuc SDR ATP=1.6µM*;FLuc inh-2=1.8µM*
C[S+](=O)([O-])CCn1ncc2cc(OCc3cccc(-c4ccccc4O)c3)ccc21 | 2%[88.5 µM] | 35µM* | ? | 32µM* | 4µM* | FLuc SDR no ATP=19%[49.3 µM];FLuc SDR ATP=16%[49.3 µM];FLuc inh-2=14µM*
Cc1ccc(NC(=O)Nc2ccc(C)n(CC(=O)NC3CCCC3)c2=O)cc1 | -9% | ? | ? | ? | 0.4µM* | FLuc SDR no ATP=1.6µM*;FLuc SDR ATP=?;FLuc inh-2=0.7µM*
CC(C)COc1ccc(C(=O)Nc2onc3c2CCCC3)cc1 | · | · | · | · | · | FLuc SDR no ATP=28%;FLuc SDR ATP=?;FLuc inh-2=2µM*
O=C(c1cccc(Cl)c1)N1CCC2(CC1)CC(=O)N(c1ccccc1)c1ccccc1O2 | i | ? | ? | -8% | i
O=C(Nc1ccc(Cl)cc1)N1CCN(c2ccc3nnc(C4CC4)n3n2)CC1 | · | 35µM* | 22µM* | · | ·
Cc1cccc(N2CCN(C(=O)CSCc3ccc(F)cc3)CC2)c1C | · | · | · | · | · | FLuc SDR no ATP=12%;FLuc SDR ATP=9%;FLuc inh-2=-8%
O=C1NCCCCCCN(Cc2ccncc2)[C@@H]2CN(C(=O)Nc3ccc4c(c3)OCCO4)CC[C@H]12 | -2% | -21% | ? | -3% | 11µM* | FLuc SDR no ATP=20%;FLuc SDR ATP=17%;FLuc inh-2=?
Cc1nn2c(c1-c1ccccc1OCc1ccccc1)N(C(=O)c1ccn(C)n1)CCC2 | 4%[88.5 µM] | -18%[172 µM] | ? | 0%[70.6 µM] | i
Cc1noc(C)c1[S+](=O)([O-])NC1CCN(C(=O)c2ccc(-c3ncccc3C#N)cc2)CC1 | i | 5% | ? | · | ·
Clc1ccc(-c2nc(-c3ccccn3)no2)cc1Cl | · | · | · | · | · | FLuc SDR no ATP=?;FLuc SDR ATP=?;FLuc inh-2=5.6µM*
COc1cccc(OCc2nc3ccccc3n2Cc2ccccc2)c1 | · | · | · | · | · | FLuc SDR no ATP=12%;FLuc SDR ATP=9%;FLuc inh-2=-16%
Nc1ncnc2c1ncn2[C@H]1O[C@H](CO)[C@@H](O)[C@@H]1O | · | · | · | · | · | FLuc SDR no ATP=11%;FLuc SDR ATP=10%;FLuc inh-2=2%
CO[C@H]1C(=O)N(C(C)C)[C@H]1C1CCN(C(=O)NCc2ccc(C)cc2)CC1 | i | -15% | -7% | · | ·
COc1ccc(-c2ccc(C(=O)N3CCN(C(=O)c4ccccc4Cl)CC3)cc2)nn1 | · | ? | -25% | · | ·
CCOc1ccc(C(=O)Nc2cc(-c3nc4cc(OC)ccc4o3)ccc2C)cc1[N+](=O)[O-] | · | · | · | · | · | FLuc SDR no ATP=27%;FLuc SDR ATP=18%;FLuc inh-2=?
SMILES | GPT2 inhibitor | HEK cytotox | 3T3 cytotox | NPR1 antag | FLuc inh-1 | others
Cc1nc(C)c(C(=O)N2CCC(Oc3ccc(-c4noc(-c5ccccc5)n4)cc3)C2)s1 (centres undefined) | i | ? | ? | 6.3µM* | 5.6µM* | FLuc SDR no ATP=15%;FLuc SDR ATP=10%;FLuc inh-2=?
CCS(=O)(=O)c1cccc(C(=O)Nc2ccc(-c3nc4ccccc4s3)c(O)c2)c1 | · | · | · | · | · | FLuc SDR no ATP=4%;FLuc SDR ATP=4%;FLuc inh-2=?
CC(=O)Nc1ccc(CC(=O)N2CCC3(CCc4nn(Cc5ccccc5)c(=O)n4CC3)CC2)cc1 | -22% | -2% | -11% | · | ·
O=C(NCc1ccc(F)c(F)c1)c1ccc2nc(-c3cccnc3)oc2c1 | -9%[88.5 µM] | ? | -20%[138 µM] | · | ·
COc1ccc(N2CCN(c3nc(C(=O)NCc4ccco4)cs3)CC2)cc1 | ? | ? | ? | -25% | i
Fc1ccc(Nc2nc(-c3ccccc3)no2)cc1 | i | ? | ? | ? | 3.2µM* | FLuc SDR no ATP=22%;FLuc SDR ATP=18%;FLuc inh-2=6.2µM*
O=C(Nc1ccc([C@H]2OCC(=O)N(Cc3ccncc3)[C@@H]2CO)cc1)c1ccc(C(F)(F)F)cc1 | -42% | 20µM* | ? | ? | 13µM* | FLuc SDR no ATP=19%;FLuc SDR ATP=14%;FLuc inh-2=?
O=C(O)c1cccc(-c2noc(-c3cccc([N+](=O)[O-])c3)n2)c1 | · | · | · | · | · | FLuc SDR no ATP=11µM*;FLuc SDR ATP=0.0079µM*;FLuc inh-2=0.007µM*
COc1ccccc1C(=O)N1CCCN(c2cc(-c3ccc(Cl)cc3)[nH]n2)CC1 | ? | ? | ? | ? | i
COc1ccc(C(=O)N[C@@H]2CN(C(=O)Nc3ccc(OC(F)(F)F)cc3)CCC[C@H]2O)cc1 | ? | 40µM* | 45µM* | ? | 8.9µM* | FLuc SDR no ATP=16%;FLuc SDR ATP=12%;FLuc inh-2=?
CC(C)(C)n1cnc2c(N3CC4CCC(C3)N4CC(F)(F)F)ncnc21 | 2% | ? | -15% | · | ·
CN1c2cc(C(=O)Nc3ccccc3)ccc2C(=O)N2CCCCC21 (centres undefined) | i | ? | -19% | -20% | 7.1µM* | FLuc SDR no ATP=17%;FLuc SDR ATP=16%;FLuc inh-2=?
CN(Cc1ccco1)C(=O)Cc1cccn1-c1ccc(F)cc1 | -10% | -23% | 4% | -20% | i
CCCc1nn2cc(-c3ccc(C)c(C)c3)nc2s1 | · | · | · | · | · | FLuc SDR no ATP=?;FLuc SDR ATP=?;FLuc inh-2=0.62µM*
